{"source": "PubChem BioAssay (NCI)", "note": "“And” between values parts separate entries of the source, which are not always exact repeats. Equal values may be shown once. The panel holds about 83,000 compounds, 20% with a hit somewhere; the sample as a whole holds those more often.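 Values shown are percent growth following 48 h exposure of cells in 96-well plates to a single concentration of compound; below 10 was considered active.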 The source made the active and inactive calls."}
{"test_system": "MDA-MB-468 breast", "assay": "NCI-60 one-dose screen, 48 h (100 = growth as untreated, 0 = no growth, -100 = all killed)", "details": "10 µM unless noted"}
{"smiles": "O=C(Nc1ncc(Cc2cccc(C(F)(F)F)c2)s1)c1ccc(-n2cnnn2)cc1", "growth": "16.7% (inactive)"}
{"smiles": "COc1ccc(Nc2ncccc2NC(=O)c2cn(Cc3cccc(Oc4ccccc4)c3)nn2)cc1", "growth": "89.8% (inactive)"}
{"smiles": "COC(=O)[C@H](C(C)C)n1c(=O)c2cc(OC)c(OC)cc2c2cnc3[nH]ccc3c21", "growth": "36.5% (inactive)"}
{"smiles": "CCCCCCNC(=O)Oc1ccc(/C(=C(\\C)c2ccccc2)c2ccc(OCCCN(C)C)cc2)cc1", "growth": "95% (inactive)"}
{"smiles": "Sc1ccc(Nc2c3ccccc3nc3ccccc23)cc1", "growth": "44.1% (inactive)"}
{"smiles": "CCN(CCNc1ccc(C)c2sc3cc(Cl)ccc3c(=O)c12)CC(C)(C)O", "growth": "-19.3% (active)"}
{"smiles": "CC(C)CCCCCOC(=O)c1ccccc1SSc1ccccc1C(=O)OCCCCCC(C)C", "growth": "109% (inactive)"}
{"smiles": "Cc1cc2c(C(C)C)c(O)c(O)c(C=Nc3ccccc3[N+](=O)[O-])c2c(O)c1-c1c(C)cc2c(C(C)C)c(O)c(O)c(C=Nc3ccccc3[N+](=O)[O-])c2c1O", "growth": "80.5% (inactive)"}
{"smiles": "CCCCCCCCCCCCOC(=O)/C=C\\C(=O)NC(N)=O", "growth": "82.1% (inactive)"}
{"smiles": "COc1ccc(-c2nn(-c3ccc(S(C)(=O)=O)cc3)cc2/C=N/O)cc1", "growth": "117% (inactive)"}
{"smiles": "CCCCN1C(=O)/C(=c2\\sc3n(c2=O)NC2C(N=3)N(CC)C(=O)N2CC)c2ccccc21", "note": "(stereo not given)", "growth": "14.3% (inactive)"}
{"smiles": "O=C(NNc1nc2cc(F)c(F)cc2n2cccc12)c1cccnn1", "growth": "-11.1% (active)"}
{"smiles": "Nc1ccc(Cl)c([N+](=O)[O-])c1", "growth": "98.5% (inactive)"}
{"smiles": "CCN(CC)CCCNC(=O)c1ccc(N)cc1O", "growth": "85.7% (inactive)"}
{"smiles": "CCOc1ccc(Nc2nc3c(s2)C(=O)c2ccccc2C3=O)cc1", "growth": "68.8% (inactive)"}
{"smiles": "COc1ccc(-c2c(C#N)cnc(N)c2-c2nc3cc(C)c(C)cc3[nH]2)cc1", "growth": "57.9% (inactive)"}
{"smiles": "COc1c(NC=O)c2c(c([N+](=O)[O-])c1OC)C(=O)OC2", "growth": "113% (inactive) and 93.1% (inactive)"}
{"smiles": "C=C1C(=O)O[C@H]2[C@H]1CC/C(COC(=O)CCSCCC(=O)OC/C1=C/CC[C@@]3(C)O[C@H]3[C@H]3OC(=O)C(=C)[C@@H]3CC1)=C\\CC[C@@]1(C)O[C@@H]21", "growth": "-23.6% (active)"}
{"smiles": "OCc1cnccc1NCCCOc1ccccc1", "growth": "94.4% (inactive)"}
{"smiles": "Cc1cc(N(CCCNc2ccnc3cc(Cl)ccc23)Cc2ccc3c(c2)OCO3)nc(N2CCCCC2)n1", "growth": "-45.2% (active)"}
{"smiles": "CCCC/C=N/NC(=S)NCc1ccccc1", "growth": "93% (inactive)"}
{"smiles": "C#Cc1ccc(C(=O)NCc2ccc(/C=C/C(=O)c3nccn3C)cc2)cc1", "growth": "18% (inactive)"}
{"smiles": "CN1CCn2c(c(Sc3ccc(C(=O)NO)cc3)c3ccccc32)C1=O", "growth": "-39.2% (active)"}
{"smiles": "O=S(=O)(NCCCNc1nccc(-c2c(-c3ccc(F)c(O)c3)nc3sccn23)n1)c1ccccc1", "growth": "82.4% (inactive)"}
{"smiles": "C=C1CC[C@@H]2[C@](C)(CO)[C@H](O)CC[C@@]2(C)[C@@H]1C/C(O)=C1\\CCOC1=O", "growth": "90.8% (inactive)"}
{"smiles": "CN(C)c1ccc(Nc2c3ccccc3nc3cc(NC(=O)CCN4CCCC4)ccc23)cc1", "growth": "-74.9% (active)"}
{"smiles": "COC(=O)[C@]12CC[C@@H](C)[C@H](C)[C@@H]1C1=CC(=O)[C@@H]3[C@@]4(C)C[C@@H](O)[C@H](O)[C@@]5(C)COC(=C45)C[C@@]3(C)[C@]1(C)CC2", "growth": "44.2% (inactive)"}
{"smiles": "COc1ccc(C(=O)Nc2ccc3nc(N4CCCCC4)cc(C)c3c2)cc1OC", "growth": "73.6% (inactive)"}
{"smiles": "O=C1/C(=C/c2ccccn2)CCc2ccccc21", "growth": "98.4% (inactive)"}
{"smiles": "Cc1c(CN)cc(-c2ccc(Cl)cc2)n1-c1ccccc1", "growth": "18.7% (inactive)"}
{"smiles": "CC(=O)OCC(=O)C1(O)C(C)CC2C3C=C(C)C4=Cc5c(cnn5-c5ccccc5)CC4(C)C3C(O)CC21C", "note": "(stereo not given)", "growth": "-10.9% (active)"}
{"smiles": "CCCCC(=O)Nc1ncc(Cc2ccc(Cl)cc2)s1", "growth": "26.2% (inactive)"}
{"smiles": "O=c1c2cc(Br)cc(Br)c2nc(-c2ccc(Cl)cc2)n1/N=C\\c1ccccc1F", "growth": "79.1% (inactive)"}
{"smiles": "COc1ccc(Oc2nc(Nc3ccc(N4CCOCC4)cc3)ncc2NC(=O)c2cccc(C(F)(F)F)c2)cc1", "growth": "93% (inactive)"}
{"smiles": "c1cc(CNC23CC4CC(CC(C4)C2)C3)cc(C[N+](Cc2cccc(CNC34CC5CC(CC(C5)C3)C4)c2)(Cc2cccc(CNC34CC5CC(CC(C5)C3)C4)c2)Cc2cccc(CNC34CC5CC(CC(C5)C3)C4)c2)c1", "note": "(stereo not given)", "growth": "-47.1% [42 µM] (active)"}
{"smiles": "COc1cc2nc(Cl)nc(Nc3cccc(C4=Nc5c(N)nc(N)nc5NC(c5ccccc5)C4)c3)c2cc1OC", "note": "(stereo not given)", "growth": "96.5% (inactive)"}
{"smiles": "N#Cc1nc(-c2ccccc2)oc1S(N)(=O)=O", "growth": "41.1% (inactive)"}
{"smiles": "Cc1nc(N)nc(SCc2ccccc2)c1Br", "growth": "69% (inactive)"}
{"smiles": "CCOC(=O)c1sc2ncnc(Nc3ccc4c(cnn4C(=O)Nc4ccccc4)c3)c2c1C", "growth": "78.1% (inactive)"}
{"smiles": "CC(C)(C)Nc1nc2c(OCCc3ccccc3)cccn2c1-c1cccc(F)c1", "growth": "-30.8% (active)"}
